HEK293 tox – kills HEK 293 cells. Potency, µM (series often up to 115 µM), for the others: top-dose activity change, negative = cytotoxicity, actives largely listed as inhibitors. HEK 293 viability, ATP luminescence (CellTiter-Glo), 48-72 h. AID 1345083. 6.6% of 94,000 active; note: nearly all actives have a fitted effect of over 60% in size
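HEK 293 cells at 250 cells/well were exposed to compounds by pintool transfer for 48 or 72 hr at 37 degree Celsius, 5% CO2. Viability was read as ATP-coupled luminescence with CellTiter-Glo after 10 min at room temperature.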
hNpr1 antagonist – antagonists of human natriuretic peptide receptor Npr1; AID 1347048; Potency, µM (highest dose often 46.3 µM), inactives show at the top dose activity change, negative = inhibition, hits mostly inhibitors; HEK293 hNpr1 GloSensor cGMP, ANP-stimulated luminescence; P16066; 1.6% of 76,000 active; calls by dose curve; note: nearly all actives have a fitted effect of over 60% in size
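Compound pre-incubated 30 min at room temperature on GloSensor-loaded HEK293 cells stably carrying hNpr1 and the pGS-40F cGMP biosensor. Stimulation uses hNppA at 0.1 nM final; luminescence is taken at baseline and 20 min post-agonist.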
3T3 cytotox – kills NIH 3T3 cells. NIH 3T3 viability, CellTiter-Glo ATP luminescence, 48-72 h. Potency, µM (doses to about 96.7 µM), for inactives: at the top dose activity change, negative = cytotoxicity, actives largely listed as inhibitors. AID 1345082. 4.3% of 94,000 active; note: nearly all actives have a fitted effect of over 55% in size
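First NIH 3T3 cells are plated at 400 cells/well; next compound is pinned in; then plates incubate 48 or 72 hr at 37 °C; finally CellTiter-Glo is added and luminescence read after 10 min.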
Luciferase inh – inhibitors of firefly (Photinus pyralis) luciferase | 2.5% of 76,000 active | AID 1347043 | purified P. pyralis luciferase, luminescence, biochemical | Potency, µM (series often up to 115 µM), usual class: inhibitors | P08659; note: nearly all actives have a fitted effect of over 65% in size
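Luminescence read by CCD imaging after purified firefly luciferase (10nM final) was added to substrate buffer holding 10uM D-luciferin and 10uM ATP, pH 7.5, pre-dosed with compound.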
GPT2 inhibitor – blocks human glutamate pyruvate transaminase 2; Q8TD30; Recombinant GPT2, coupled pyruvate oxidase/HRP Amplex Red fluorescence; Potency, µM (top dose mostly 57.7 µM), for inactives: top-dose activity change, negative = inhibition, usual class: inhibitors; 0.25% of 100,000 active; AID 1671188; note: nearly all actives have a fitted effect of over 60% in size
Target sequence (Q8TD30 whole entry, looked up): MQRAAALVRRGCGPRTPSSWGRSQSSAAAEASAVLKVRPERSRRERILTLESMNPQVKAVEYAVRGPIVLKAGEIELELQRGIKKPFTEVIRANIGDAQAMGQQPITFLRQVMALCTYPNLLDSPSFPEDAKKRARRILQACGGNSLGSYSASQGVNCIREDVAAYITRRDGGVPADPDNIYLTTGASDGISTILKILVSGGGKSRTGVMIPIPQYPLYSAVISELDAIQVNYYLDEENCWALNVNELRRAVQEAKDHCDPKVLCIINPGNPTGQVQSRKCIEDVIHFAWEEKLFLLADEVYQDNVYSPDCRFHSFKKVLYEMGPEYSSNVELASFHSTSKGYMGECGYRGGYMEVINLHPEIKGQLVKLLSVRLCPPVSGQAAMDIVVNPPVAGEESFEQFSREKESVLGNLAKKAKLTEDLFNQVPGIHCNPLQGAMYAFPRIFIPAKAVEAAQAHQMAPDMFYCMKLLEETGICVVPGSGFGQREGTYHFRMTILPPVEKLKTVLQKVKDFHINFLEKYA
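GPT2 10ng/uL, a-KG 250uM, L-Ala 2mM, HEPES pH7.5 + 0.0001% Tween; 30 min RT. Then Amplex mix (PO/HRP/ThPP), 30 min RT dark, fluorescence. AOA 50uM used as positive control.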
Numbers without * were called inactive; i = inactive; u = inconclusive; x = not tested or not shown; ! = not confirmed by another sample; [ ] = dose if it differs, or a comment. The list is not random: actives were taken first. Their share in the collection is about 10%. Unless noted, calls come from the whole dose curve; as a rule, active = well fitted curve in the direction sought with a large enough effect; inconclusive = small, poorly fitted or top-dose-only effect, or another doubt; inactive = no such curve, though single readings can be large; an effect the other way counts as inactive or inconclusive. % is set by controls: 0 for no effect and ±100 for the full control effect; potency is the fitted concentration of half-maximal effect.

SMILES	HEK293 tox	hNpr1 antagonist	3T3 cytotox	Luciferase inh	GPT2 inhibitor
COc1ccccc1CC(=O)N1CCC(n2cc(-c3nc(-c4ccccc4)no3)nn2)CC1	-2%	0%	-18%	i	i
O=C1c2c(nc(COc3cc(F)cc(F)c3)n2Cc2ccccc2)NCCN1Cc1ccccc1	25µM*	-30%	25µM*	i	-1%
CC(C)CN1CCCC(c2nc3ccc(F)cc3c(=O)[nH]2)C1 (stereo not given)	25µM*	12%[70.6 µM]	32µM*	i	4%[88.5 µM]
CNC(=O)CCn1ncc2cc(OC3CCc4cccc(-c5ccncc5)c43)ccc21 (stereo not given)	100µM*	3%[70.6 µM]	u	i	1%[88.5 µM]
Cc1cccc(CNC(=O)C2CC(c3ccc(F)c(C)c3)CN(C(=O)c3ccccc3)C2)c1 (stereo not given)	40µM*	-4%	25µM*	i	i
Cc1noc(C)c1-c1cc2cc(CN(C)C)oc2c(N2CCN(c3ccccn3)CC2)n1	45µM*	-2%[70.6 µM]	35µM*	i	-14%[88.5 µM]
Cc1ccc(-c2ccccc2CN)cc1Cl	35µM*	x	35µM*	x	i
Cc1ccc(C)c(S(=O)(=O)N2CCCC(Cn3c(C)nc4cccnc43)C2)c1 (stereo not given)	40µM*	u	25µM*	i	i
Cc1nc(N2CCCC2)nc(N2CCC3(CC2)OCCCC3O)c1C (stereo not given)	-13%	0%	-18%	i	-23%
COc1cccc(CCC(=O)N2CCCN(c3cc(-c4ccc(Cl)cc4)[nH]n3)CC2)c1	u	u	35µM*	i	2%
CN1c2cc(C(=O)Nc3ccc(C(N)=O)cc3)ccc2C(=O)N2CCCCC21 (stereo not given)	-5%	0%	u	i	1%
O=C(c1ccccc1OCC1CCCN(Cc2ccncc2F)C1)N1CCCCC1 (stereo not given)	-26%	-10%	-29%	i	4%
COc1ccc(-c2cn(C)c(=O)n3cc(COc4ccc(Cl)cc4)nc23)cn1	u	4%[70.6 µM]	-35%[138 µM]	i	2%[88.5 µM]
COc1ccc(Cl)cc1C(=O)N1CCCN(c2cc(-c3ccc(C)c(C)c3)[nH]n2)CC1	u	-20%	40µM*	i	u
CCCc1noc(-c2cn(C3CCN(C(=O)c4cc(F)cc(F)c4)CC3)nn2)n1	u	-6%	-25%	i	i
COc1ccc(CNC(=O)C2CCCN(Cc3cccc(-c4cccc(C)c4)c3)C2)cc1 (stereo not given)	u	x	28µM*	x	-6%
COCCNC(=O)C1CCCCN1Cc1ccc(-c2ccccc2OC)cc1 (stereo not given)	45µM*!	x	u	x	x
CN(CCO)C[C@@H]1CN(C(=O)c2ccc3c(c2)CCC3)C[C@@H]1CO	-12%	4%	4%	i	2%
COc1ccccc1-c1ccc(C(=O)N2CCC(N[S+](=O)([O-])c3cccs3)CC2)cc1	89µM*!	x	u	x	0%
CC(C)(C)NCc1cc(Nc2ccnc3cc(Cl)ccc23)c2c(c1O)CCCC2	x	x	x	x	4%[0.698 µM]
O=C(CCc1ccccc1)N1C[C@@H](CO)[C@H](c2nc(C3CC3)no2)C1	-20%	-1%	-1%	i	5%
Cc1[nH]cnc1C(=O)N1CCOc2c(O)cc(-c3csc4ccccc34)cc2C1	45µM*	-18%	79µM*	i	5%
CC(C)(C)C(=O)N1CCN(Cc2ccccc2-c2cccnc2)CC1	100µM*	x	-29%[138 µM]	x	i
O=C(CC[C@@H]1CNC(=O)[C@@H]2C[C@H](NCc3ccccn3)CN12)NCc1ccc(F)cc1	u	3%[70.6 µM]	u	i	i
Cc1ccc(NC(=O)c2cc3c(s2)CN(C2CC2)C3)cc1	u	-30%	u	8.9µM*	i
SMILES	HEK293 tox	hNpr1 antagonist	3T3 cytotox	Luciferase inh	GPT2 inhibitor
O=C1N[C@@H]2CCN(C(=O)c3ccc(-c4ccccc4)cc3)[C@@H]2C(=O)N1Cc1ccccc1	u	-3%[70.6 µM]	112µM*	u	-12%[88.5 µM]
Cc1c(CN2C[C@@H](CN(C)CCO)[C@@H](CO)C2)[nH]c2c(Cl)cccc12	45µM*	4%	79µM*	i	-4%
CC(C)NC(=O)N1CCCC(c2noc(COc3ccccc3F)n2)C1 (stereo not given)	-8%	0%	-21%	i	i
Cc1cccc(N2Cc3c(NCCCc4ccccc4)ncnc3N(C)CC2=O)c1	u	x	45µM*	x	u
CCOC(=O)C1(Cc2ccc(OC)cc2)CCN(C(=O)c2cccc(Cl)c2)CC1	u	-13%	u	u	-10%
O=C(CC1COCCN1)N1CCN(C/C=C/c2ccccc2)CC1 (stereo not given)	u	2%	-4%	i	-2%
COc1cccc(-c2ccc(CN3CCCC(NC(=O)c4cccnc4)C3)cc2)c1 (stereo not given)	28µM*	x	u	x	x
Cc1cc(-c2ccnc(-c3nnc(C)n3CCc3ccccc3)c2)ccn1	u	-11%[70.6 µM]	79µM*	i	-26%[88.5 µM]
Cc1cccc(OCC(=O)N2CCC(n3cc(-c4nc(C5CC5)no4)nn3)C2)c1 (stereo not given)	-26%	1%	-30%	i	-4%
CCOc1ccccc1C(=O)N1CCN(c2cc(-c3ccc(Cl)cc3)[nH]n2)CC1	35µM*	-28%	18µM*	i	-11%
Cc1nc(N2CCC(NC(=O)c3ccccc3F)CC2)cc(C(F)(F)F)n1	-2%	-12%	-8%	i	i
COc1cccc(-c2ccc(C(=O)N3CCC(N[S+](=O)([O-])c4cccs4)CC3)cc2)c1	18µM*	x	16µM*	x	i
CCOCCOC1CCN(C(=O)c2cc(-c3cccc(OC)c3)n[nH]2)CC1	-22%	-3%	-28%	25µM*	u
CCOC(=O)C1CCCN(C(=O)c2ccc3oc(-c4ccncc4)nc3c2)C1 (stereo not given)	u	x	u	x	-4%
COc1ccc(NC(=O)c2ccc3c(c2)N(C)C2CCCCN2C3=O)cc1 (stereo not given)	u	-6%	u	u	-19%
O=C1CC(c2ccccc2)N(S(=O)(=O)c2ccc3c(c2)CCC3)CCCCCN1 (stereo not given)	-28%	-9%	-15%	i	i
